# Shown are actives, neighbours in structure and some others; about 19% of the full set was active somewhere.
# TDP1 cell noCPT: qHTS for Inhibitors of human tyrosyl-DNA phosphodiesterase 1 (TDP1): qHTS in cells in absence of CPT; DT40 Tdp1-/- hTDP1 cells, no CPT, ATP luminescence, 48 h; Potency, µM (titrated, usually from 46.2 µM), for the others: at the highest dose activity change, negative = growth inhibition, most hits filed as inhibitors; 15% of 420,000 active; AID 686978, 2013; note: potency is the fitted concentration of half-maximal effect; nearly all actives have a fitted effect of over 55% in size
#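 Luminescent ATP content (CellTiter-Glo) served as the growth readout. Knockout chicken DT40 cells expressing human TDP1 were exposed to compounds without camptothecin for a minimum 48 hr at 37 °C.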
# IL1B secr inh: inflammasome signaling inhibition, IL-1 beta readout; THP-1 LPS/ATP IL-1B secretion, AlphaLISA, 16 h; hits give low values; activity change, % at 57.5 µM; 4.7% of 360,000 active; AID 743279; in the data active = activity change below about -50%; inconclusive = mostly about -30% to -49%
#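 THP-1 cells pretreated 1 hr with compounds (up to 57.5 uM final), then stimulated with LPS (250 ng/mL final) plus ATP (1.25 mM final); secreted IL-1B measured by AlphaLISA after 16 hr, decreased signal indicating inhibition.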
# HT1080 IDH1KD tx: toxicity to HT-1080 IDH1 knockdown cells (counter line). 2% of 360,000 active. AID 686971. HT-1080 IDH1 knockdown viability, ATP luminescence, 48 h. Potency, µM (top dose mostly 46.1 µM), for the others: at the top dose activity, negative = toxicity, most hits filed as cytotoxic;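 note: potency is the fitted concentration of half-maximal effect; 0% = DMSO wells and -100% = cell-free medium wells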
#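 Assay cells: HT-1080 with IDH1 knockdown, 750 per well, RPMI/5% FBS. Exposure: 48 h at 37 °C following 2 h pre-incubation. Read: CellTiter-Glo luminescence; fitted concentration-response, curve class assigned.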
# DT40 TDP1 CPT: DT40-hTDP1 cell growth loss with CPT; 12% of 420,000 active; AID 686979; Potency, µM (titrated, usually from 46.2 µM), for inactives: at the highest dose activity change, negative = growth inhibition, usual class: inhibitors; chicken DT40 Tdp1-/-;hTDP1 cells + 20 nM CPT, ATP luminescence, 48 h; note: potency is the fitted concentration of half-maximal effect; nearly all actives have a fitted effect of over 55% in size
#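 Chicken DT40 Tdp1-/- cells complemented with human TDP1, 400 cells/well, exposed to compounds plus 20 nM camptothecin for at least 48 h at 37 C; viability read as ATP content by CellTiter-Glo luminescence.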
# HT1080-NT tox: kills 2HG-producing HT-1080-NT fibrosarcoma cells | HT-1080-NT fibrosarcoma viability, CellTiter-Glo ATP luminescence, 48 h | Potency, µM (highest dose often 46.1 µM), for the others: at the highest dose activity, negative = less viability, most hits filed as cytotoxic | 1.6% of 360,000 active | AID 686970;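 note: NT is the 2HG producing partner of a matched IDH1 knockdown line; potency is the fitted concentration of half-maximal effect; 0% = DMSO-treated cells and -100% = media-only wells without cells; nearly all actives have a fitted effect of over 55% in size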
#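 Compounds were tested in concentration-response format on HT-1080-NT cells for 48 hours at 37 degrees C. Cell viability came from CellTiter-Glo luminescence; curves were classified by r2, response magnitude and activity.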
# The depositor's hits bear a star; ? = inconclusive; . = no result shown. Unless noted, calls come from the whole dose curve; as a rule, active = well fitted curve in the direction sought with a large enough effect; inconclusive = small, poorly fitted or top-dose-only effect, or another doubt; inactive = no such curve, though single readings can be large; an effect the other way counts as inactive or inconclusive. Unless noted, % is set by controls: 0 for no effect and ±100 for the full control effect.
SMILES,TDP1 cell noCPT,IL1B secr inh,HT1080 IDH1KD tx,DT40 TDP1 CPT,HT1080-NT tox
CC(=NCCc1c(C)[nH]c2ccc(C)cc12)C1=C(O)CC(c2ccccc2)CC1=O (stereo unspecified),1.64µM*,-28.5,8.2µM*,1.16µM*,-28.9%
CN(Cc1ccon1)C(=O)C1CCC(=O)N(CCc2ccc(Cl)cc2)C1 (stereo unspecified),8.2%,7.7,7.3%,3.0%,-1.7%
CC1CCN(C(=O)Cn2c(=O)n(CCCCCC(=O)NCc3ccccc3Cl)c(=O)c3sccc32)CC1,10.3µM*,.,.,?,.
O=c1[nH][nH]c(-c2ccccc2O)c1C(C[N+](=O)[O-])c1ccc(Br)cc1 (stereo unspecified),2.59µM*,?,-11.1%,3.26µM*,-5.5%
Cn1c(SCC(=O)O)nnc1-c1ccc(NC(=O)c2ccc(Cl)c(Cl)c2)cc1,-5.0%,-8.7,1.7%,-6.8%,17.6%
Cc1ccc(S(=O)(=O)N2CCCCC2)cc1NC(=O)CSc1ccc2c(c1)OCCO2,?,-8.0,-9.0%,23.1µM*,-3.0%
Cc1ccc(C(=O)Nc2ccc(-c3csc(C)n3)cc2)cc1,-28.6%,-15.1,?,7.1%,?
O=C1CC2(CCN(C(=O)c3ccc([N+](=O)[O-])cc3)CC2)Oc2ccccc21,?,-1.3,-4.9%,?,-10.1%
CC(=O)c1cccc(NC(=O)c2cccc(S(=O)(=O)N3CCOCC3)c2)c1,-20.7%,0.0,4.6%,7.1%,1.7%
Cc1ccc(NC(=O)CN(C)Cc2c(O)ccc3ccccc23)cc1,?,-101.3*,-0.7%,-7.3%,-8.9%
COc1ccc(S(=O)(=O)N2CCCC(C(=O)NCc3ccc4c(c3)OCO4)C2)cc1 (stereo unspecified),?,-25.3,7.3%,-29.8%,9.1%
O=C(NCCC1=CCCCC1)C1CCC(CNc2nc(=S)[nH]c3ccccc23)CC1 (stereo unspecified),16.4µM*,-26.7,-8.5%,?,-1.7%
COc1ccc(/C=C/c2cc(C(F)(F)F)[nH]c(=O)n2)cc1OC,-20.6%,-95.7*,-28.3%,-5.7%,-5.8%
CCN(CC)C(=O)CSc1nc2ncc(Br)cc2[nH]1,4.3%,-7.6,15.6%,-110.4%,24.0%
COCCCNc1nc2c(c(=O)[nH]c(=O)n2C)n1CCCc1ccccc1,-12.5%,25.6,13.8%,10.0%,0.6%
CCCCn1c(SCc2cccnc2)nc2c1c(=O)n(C)c(=O)n2C,16.4µM*,11.8,1.6%,13µM*,12.4%
Fc1ccc(-c2ccc3c(c2)C2CC3CCN2Cc2ccc3c(c2)OCO3)cc1 (stereo unspecified),16.4µM*,14.9,-10.9%,?,-9.3%
COc1ccc(-n2nnnc2C(c2ccnc3ccccc23)N2CCN(C/C=C/c3ccccc3)CC2)cc1 (stereo unspecified),4.61µM*,?,?,7.31µM*,?
CC(C)(C)S(=O)N1Cc2cc(C(=O)NCc3ccc(Oc4ccccc4)cc3)nc(-c3cccc(-c4cc5ccccc5o4)c3)c2[C@H]1CCO (stereo partly specified),23.1µM*,-51.9*,18.4µM*,?,18.4µM*
C[C@@H]1CC=C[C@H]2[C@H]1C(=O)N(Cc1ccccc1)[C@H]2c1ccc(/C=C/c2ccccc2)cc1F,-55.0%,-1.8,-25.3%,?,?
COc1ccc(/C=C/C(=O)Nc2ccccc2C(=O)O)cc1,-20.1%,28.5,-11.0%,?,-6.1%
COc1cccc(C(=O)N2c3cc(C)ccc3C(C)(c3ccccc3)CC2(C)C)c1 (stereo unspecified),14.6µM*,.,.,?,.
CCOC(=O)c1c(C)[nH]c2ccc3c(c12)CN1CCc2cc(OC)ccc2[C@@H]1O3,7.5µM*,.,.,8.41µM*,.
Cc1cc(Cl)ccc1OC(C)C(=O)NCCCn1ccnc1 (stereo unspecified),-18.8%,-9.3,-2.2%,6.2%,6.5%
O=C(c1ccccc1O)N1N=C(c2ccccc2)CC1(O)C(F)(F)F (stereo unspecified),1.8%,0.0,-19.6%,-21.0%,-20.2%
SMILES,TDP1 cell noCPT,IL1B secr inh,HT1080 IDH1KD tx,DT40 TDP1 CPT,HT1080-NT tox
O=C(CN1CCN(c2cccc(Cl)c2)CC1)c1ccc(O)cc1O,?,22.3,-2.3%,?,-8.0%
O=C(Nc1ccc(S(=O)(=O)Nc2ncccn2)cc1)c1ccc(Br)cc1,6.3%,-7.2,-0.5%,4.3%,4.9%
COc1ccccc1-c1c(C(F)(F)F)oc2cc(OC(=O)c3ccccc3[N+](=O)[O-])ccc2c1=O,25.9µM*,-6.7,-0.8%,?,-1.2%
COc1ccc(CNC(=O)CCCN2C(=O)CSc3c2c(C)nn3-c2ccccc2)c(OC)c1,16.4µM*,.,.,?,.
C/C(=N\NC(=O)c1ccc(O)cc1)c1cccc(NC(=O)c2ccccc2C)c1,23.1µM*,-7.2,-7.1%,?,1.2%
O=c1cc(CSc2nnc(COc3ccccc3Cl)o2)nc2sccn12,-29.6%,7.9,19.2%,-20.8%,-4.0%
CC(NCc1cc(Br)ccc1OCC(=O)NCc1ccccc1)c1ccccc1 (stereo unspecified),?,-68.0*,-17.6%,?,-3.0%
CCOc1cccc(C(=O)Nc2ccc3oc(Cc4ccc(Cl)cc4)nc3c2)c1,?,-15.3,?,?,-26.7%
Cc1ccc(NC(=O)C2CCN(S(=O)(=O)c3c(C)noc3C)CC2)c(C)c1,-9.8%,.,.,2.1%,.
Cc1cc2c(SCC(=O)Nc3cccc(O)c3)ncnc2s1,-9.9%,1.3,2.3%,10.1%,-2.5%
CC1C[N+](=C2C=C(N3CCOCC3)CC(C)(C)C2)CC(C)O1 (stereo unspecified),-2.8%,-7.1,-2.6%,29.1%,4.3%
C[C@]12CC[C@@H]3c4ccc(O)cc4CC[C@H]3[C@@H]1CC[C@@H]2OC(=O)CCC(=O)O,1.4%,2.6,-8.4%,0.731µM*,-34.0%
Cc1ccc(NC(=O)CCn2c(=O)c3cccn3c3ccccc32)cc1Cl,23.1µM*,.,.,18.4µM*,.
CC(Oc1ccccc1)C(=O)N=C1SC2CS(=O)(=O)CC2N1Cc1ccccc1 (stereo unspecified),12.8%,-5.1,3.2%,-3.2%,-10.7%
COc1cccc(-c2cnc3c(NC=O)cc(-c4ccc(N5CCN(C)CC5)cc4)cn23)c1,?,74.9,?,16.4µM*,?
Cc1ccc(/C=N/NC(=O)C2COc3ccccc3O2)s1 (stereo unspecified),1.64µM*,-11.8,1.84µM*,1.16µM*,?
CCOC(=O)c1cnc2c(ccc3ccccc32)c1NCCN(C)C,?,-58.1*,-5.8%,?,-20.0%
Cc1cccc(-n2ccnc2SCC(=O)N2CCCc3ccccc32)c1C,20.6µM*,-20.6,-17.9%,18.4µM*,-10.6%
COC(=O)C1=C(O)/C(=C\c2cc(C)n(-c3ccccc3F)c2C)N=C1C,-22.6%,29.4,11.1%,-18.7%,1.2%
O=[N+]([O-])c1ccc(CSc2ccc(S(=O)(=O)N3CCCCCC3)cn2)cc1,16.4µM*,-8.5,-17.4%,23.1µM*,-14.3%
C/C(=N\NC(=O)c1nnn(-c2nonc2N)c1-c1ccc2c(c1)OCO2)c1cccs1,?,7.6,-14.3%,1.64µM*,-2.2%

# High-throughput results from PubChem BioAssay.
